Records with an inconclusive call do not appear. Values without a mark were called inactive. Calls of active or inactive are those of the source. Calls come from the whole dose curve; as a rule, active = well fitted inhibition curve with a large enough effect; inconclusive = small, poorly fitted or top-dose-only effect; inactive = no such curve, though single readings can be large or run the other way.
assay: qHTS to identify inhibitors of the type 1 interferon - major histocompatibility complex class I in skeletal muscle: primary screen against the NCATS Mechanism Interrogation Plate v5.0 (MIPE) Libary (AID 1347411); details: iHSKM cells + IFN-b, HiBiT-tagged MHC-I luminescence, 24 h; series mostly up to 45.8 µM; activity change, negative = inhibition: at the top concentration; note: nearly all actives have a fitted effect of over 65% in size;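 for activity change, negative = inhibition: plate controls were vehicle for no effect and reference inhibitor for full effect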
Summary of the method: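 HLA-B HiBit myoblasts, dexamethasone-free medium + 4 ng/ml IFN-b, 24 h compound, 11-pt 1:3 from 46 uM final. Readout: Nano-Glo HiBiT lytic luminescence after 10 min lysis, RT.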
Potency is the fitted concentration of half-maximal effect.

Compound | Potency | activity change, negative = inhibition
CC(C)CC(=O)Nc1n[nH]c2c1CN(C(=O)C1CCN(C)CC1)C2(C)C | 1.04 µM (active) | –
O=C(O)CCCc1c[nH]c2ccccc12 | – | -8.85%
CCN1CCN(CC(=O)Nc2ccc(-c3cccc4c(=O)cc(N5CCOCC5)oc34)c3sc4ccccc4c23)CC1 | – | 4.22% [at 15.5 µM]
c1cc(-c2cnn3cc(-c4ccc(OCCN5CCCCC5)cc4)cnc23)ccn1 | 10.4 µM (active) | –
C[C@@H](Oc1cc(-n2cnc3ccc(CN4CCN(C)CC4)cc32)sc1C(N)=O)c1ccccc1C(F)(F)F | 20.8 µM (active) | –
C[C@@H]1COC(Nc2ccc3ncnc(Nc4ccc(OCc5nccs5)c(Cl)c4)c3c2)=N1 | 16.5 µM (active) | –
Cc1c(Cn2c(C)nc3c(C(=O)O)cc(N4CCOCC4)cc32)cccc1C(F)(F)F | – | -17.1%
C[C@@H]1CN(CC(=O)Nc2ccc3c(c2)Cc2cccc(-c4cc(=O)cc(N5CCOCC5)o4)c2S3)C[C@H](C)O1 | – | -29.1%
O=C(NC1CCNCC1)c1[nH]ncc1NC(=O)c1c(Cl)cccc1Cl | 0.262 µM (active) | –
CC(=O)c1c(C)c2cnc(Nc3ccc(N4CCNCC4)cn3)nc2n(C2CCCC2)c1=O | 14.7 µM (active) | –
Cc1ccc2nc(NC(=O)CSc3nc4c(c(=O)n3-c3ccccc3)SCC4)sc2c1 | – | 13.6%
O=C(Nc1cn[nH]c1-c1nc2ccc(CN3CCOCC3)cc2[nH]1)NC1CC1 | 3.3 µM (active) | –
CC(C)C[C@H](NC(=O)CNC(=O)c1cc(Cl)ccc1Cl)B(O)O | 0.104 µM (active) | –
COc1cccc(-c2ccc(NC(=O)C3=C(C(=O)O)CCC3)c(F)c2)c1 | – | -40.5%
CCc1cc2c(cc1N1CCC(N3CCOCC3)CC1)C(C)(C)c1[nH]c3cc(C#N)ccc3c1C2=O | – | -18.9% [at 15.5 µM]
Cc1c(NC(=O)OC[C@@H]2COCCN2)cn2ncnc(Nc3ccc4c(cnn4Cc4cccc(F)c4)c3)c12 | – | -5.15%
CC(C)Nc1cc(C(F)(F)F)cc2nc(NC(=O)c3cccnc3)nn12 | – | -21.4%
COc1ccc(-n2nc(C(N)=O)c3c2C(=O)N(c2ccc(N4CCCCC4=O)cc2)CC3)cc1 | – | -12.2%

Compound | Potency | activity change, negative = inhibition
O=C(O)[C@H](Cc1c[nH]c2ccccc12)N1C(=O)c2ccccc2C1=O | – | -36.2%
C=CCn1c(=O)c2cnc(Nc3ccc(N4CCN(C)CC4)cc3)nc2n1-c1cccc(C(C)(C)O)n1 | – | -22.3%
COc1cccc2nc(-c3cccs3)nc(NN3C(=O)C=C(C)C3=O)c12 | 2.94 µM (active) | –
COCCOc1ccc2c(c1)ncn2-c1ccc2cccc(N3CCC(N)CC3)c2n1 | 1.86 µM (active) | –
CC(C)c1ccc(Cn2ccc3c4c(N)nc(NC5CC5)nc4ccc32)cc1 | 4.66 µM (active) | –
CC(C)c1cc(-c2n[nH]c(=O)n2-c2ccc3c(ccn3C)c2)c(O)cc1O | 0.0262 µM (active) | –
Nc1cccc(-c2cc3c(Oc4cccc(O)c4)ncnc3[nH]2)c1 | 13.1 µM (active) | –
NCC(=O)Nc1ccc(-n2nc(C(F)(F)F)cc2-c2ccc3c(ccc4ccccc43)c2)cc1 | – | -26.1%
N#CCNC(=O)c1ccc(-c2ccnc(Nc3ccc(N4CCOCC4)cc3)n2)cc1 | 11.7 µM (active) | –
Nc1ncnc2c1c(-c1cnc3[nH]ccc3c1)nn2C1CCCC1 | 0.829 µM (active) | –
COc1cccc(Nc2c(C(N)=O)cnc3c(C)cc(S(=O)(=O)c4cccc(C(=O)N(C)C)c4)cc23)c1 | – | 0.814%
Cc1cn2cc(C(=O)N(C)CCO)cc(N[C@@H]3CCOc4cccc(C)c43)c2n1 | – | -4.02%
Cc1cc(Nc2cc(CN3CCOCC3)c3nc(C)c(Cc4ccc(Cl)cc4F)n3n2)n[nH]1 | 5.23 µM (active) | –
Nc1nc(-c2nn(Cc3ccccc3F)c3ncccc23)nc(N)c1N1CCOCC1 | – | -1.05% [at 15.5 µM]
CC(=O)OCCN1C(=O)c2c(C)nc3ccc(S(=O)(=O)N4CCOCC4)cc3c2C1=O | – | 5.08%
Nc1nc(Nc2ccc(S(N)(=O)=O)cc2)nn1C(=O)c1c(F)cccc1F | 4.15 µM (active) | –
Cc1nc2cnc3ccc(C#Cc4cccnc4)cc3c2n1-c1ccc(C(C)(C)C#N)cc1 | 14.7 µM (active) | –

Source: PubChem BioAssay (NCATS)
